Shown are actives, neighbours in structure and some others; about 10% of the full set was active somewhere.
HP1b chromo inh: HP1-beta chromodomain-methylated histone interaction inhibition; Potency, µM (doses to about 114 µM), for the others: at the top dose activity change, negative = inhibition, hits mostly inhibitors; P83916; AlphaScreen HP1-beta / biotin-H3K9me3 peptide binding; 0.56% of 390,000 active; note: potency is the fitted concentration of half-maximal effect; nearly all actives have a fitted effect of over 70% in size
Target sequence (P83916 whole entry, looked up): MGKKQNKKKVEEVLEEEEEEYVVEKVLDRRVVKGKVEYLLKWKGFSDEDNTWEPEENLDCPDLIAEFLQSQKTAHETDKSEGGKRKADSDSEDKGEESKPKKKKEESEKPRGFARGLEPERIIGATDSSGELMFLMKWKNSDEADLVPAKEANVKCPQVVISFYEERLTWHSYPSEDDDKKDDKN
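Compound inhibition of the preformed complex between 50 nM HP1-beta and 50 nM biotinylated H3K9me3 peptide was read by AlphaScreen. Buffer was PBS pH 7.4 with 0.01% Tween-20. Incubations ran 30 min at room temperature, with 10 ug/mL donor/acceptor beads.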
G9a block: blocks human histone lysine methyltransferase G9a; G9a H3K9 monomethylation, AlphaScreen, 2 h; Potency, µM (series often up to 102 µM), for inactives: at the highest dose activity, negative = inhibition, usual class: inhibitors; 8.8% of 350,000 active; note: potency is the fitted concentration of half-maximal effect; % is set by controls: 0 for no effect and ±100 for the full control effect; nearly all actives have a fitted effect of over 75% in size
Target sequence (Q96KQ7 913-1193 limits assumed): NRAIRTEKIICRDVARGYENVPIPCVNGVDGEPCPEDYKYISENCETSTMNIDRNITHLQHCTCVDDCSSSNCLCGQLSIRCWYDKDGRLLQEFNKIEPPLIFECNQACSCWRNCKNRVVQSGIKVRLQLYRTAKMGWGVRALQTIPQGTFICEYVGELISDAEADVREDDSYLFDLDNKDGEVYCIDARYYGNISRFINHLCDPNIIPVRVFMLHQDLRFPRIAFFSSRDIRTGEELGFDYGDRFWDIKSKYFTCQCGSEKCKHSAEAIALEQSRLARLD
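Compounds were preincubated with 20 nM G9a for 15 min, after which biotinylated H3K9 peptide (500 nM) and SAM (20 uM) started a 2 h room-temperature reaction. Monomethylated product was quantified by antibody-based AlphaScreen chemiluminescence.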
JMJD2A Tudor: blocks the human JMJD2A Tudor domain. AID 504339. O75164. AlphaScreen JMJD2A-Tudor / H3K4me3 peptide binding. Potency, µM (doses to about 114 µM), inactives show at the top dose activity change, negative = inhibition, most hits filed as inhibitors. 4.4% of 390,000 active; note: potency is the fitted concentration of half-maximal effect; % is set by controls: 0 for no effect and ±100 for the full control effect; nearly all actives have a fitted effect of over 50% in size
Six1-Eya2 inh: blocks human Six1 binding to Eya2; AID 651725; AlphaScreen GST-Six1/His-Eya2 binding, biochemical; hits give low values; activity change, % (concentration not given with the values); 0.56% of 360,000 active; in the data active = activity change below about -65%; inconclusive = mostly about -30% to -63%; note: % is set by controls: 0 for no effect and ±100 for the full control effect
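GST-Six1 + His-Eya2 (5X stock: 250/500 nM); Tris pH 8.0, 300 mM NaCl, 0.05% BSA, 0.02% Tween 20; GSH donor/Ni acceptor beads; 1 h 37 °C dark; AlphaScreen readout.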
BAZ2B block: inhibitors of human BAZ2B bromodomain; Q9UIF8; AlphaScreen BAZ2B-H3K14Ac peptide displacement; Potency, µM (doses to about 114 µM), for the others: at the highest dose activity change, negative = inhibition, hits mostly inhibitors; 4.4% of 360,000 active; note: potency is the fitted concentration of half-maximal effect; % is set by controls: 0 for no effect and ±100 for the full control effect; nearly all actives have a fitted effect of over 60% in size
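Compounds, titrated to a top concentration of 110 uM, were incubated 30 min at room temperature with preformed BAZ2B/acetyl-K14 H3 peptide complex (50 nM each). Proximity signal was measured by AlphaScreen after 20 min with beads.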
CtBP-E1A inh: CtBP/E1A binding inhibition. AlphaScreen GST-E1A/His-CtBP binding, 1536-well; hits give low values. activity change, % (test concentration not listed). 0.49% of 340,000 active; in the data active = activity change below about -65%; inconclusive = mostly about -30% to -63%; note: % is set by controls: 0 for no effect and ±100 for the full control effect
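Protein mix (5X: 125 nM each GST-E1A, His-CtBP) was incubated with pinned compound 2 h at 37 deg C in dark, in 50 mM Tris pH 8.0 buffer with 300 mM NaCl. Glutathione donor and nickel acceptor beads followed; AlphaScreen signal read after 1 h.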
An asterisk follows results filed as active; ? = inconclusive; . = no result shown; ! = not active in a repeat; [ ] = remark or other dose. Unless noted, calls come from the whole dose curve; as a rule, active = well fitted inhibition curve with a large enough effect; inconclusive = small, poorly fitted or top-dose-only effect; inactive = no such curve, though single readings can be large or run the other way.

SMILES | HP1b chromo inh | G9a block | JMJD2A Tudor | Six1-Eya2 inh | BAZ2B block | CtBP-E1A inh
CCCN(CCC)C(=O)C1CCN(c2cc(C)nc3c(-c4ccc(Cl)cc4)c(C)nn23)CC1 | 95% | 24%[59 µM] | 31% | . | 14% | .
Cc1ccc(NCc2n[nH]c(=S)n2-c2ccccc2)cc1 | -18% | 1.6µM* | ? | 0 | ? | 2
COc1ccc(OC)c(CCNC(=O)c2ccc(NC3=NC4CS(=O)(=O)CC4S3)cc2)c1 (centres undefined) | 14% | -1% | -24% | 2 | -10% | 0
Cn1cc(Cl)c(-c2n[nH]c(=S)n2C2CCCCC2)n1 | 17% | ? | 4.5µM* | 6 | -19% | -8
COc1ccc(CCNC(=O)c2ccc(Cn3c(=O)[nH]c4cc(OC)c(OC)cc4c3=O)cc2)cc1OC | 25% | 1%[59 µM] | -8% | . | -1% | .
CN(Cc1ccc(Cl)cc1)C(=O)c1[nH]c(C(F)(F)F)nc1-c1ccccc1 | . | . | . | -8 | . | -2
CCCOc1ccc(C2=NC(c3ccc(F)cc3)=Nc3ccc(OC)cc3N2)cc1 | 2% | -23%[59 µM] | ? | . | 10µM* | .
Cc1cccc(N2CCN(C(=O)CN3C(=O)C4CC=CCC4C3=O)CC2)c1C (centres undefined) | 32% | -3% | 0% | 3 | -16% | 2
N=c1c2c(-c3ccccc3)c(-c3ccccc3)n(Cc3ccco3)c2ncn1CCCN1CCOCC1 | 4% | ? | -28% | -8 | ? | 0
CCCC(CCC)C(=O)Nc1nnc2n1CCS2 | 5%[57 µM] | ? | ? | . | -7% | .
CCOc1ccc(S(=O)(=O)Nc2cccc(C(=O)N(C)Cc3cccc(OC)c3OC)c2)cc1 | -14% | 87% | -25% | -8 | -25% | 3
Cc1ccc(C(=O)n2nc(-c3ccco3)nc2N)cc1 | 43% | 6%[59 µM] | -9% | 9 | 3% | -16
Brc1ccc(/C=N/Nc2nc3ccccc3o2)cc1 | 44% | 28µM* | -14% | -8 | -27% | -13
Cc1cc(C)[n+](-c2ccc(Oc3ccccc3)c(S(=O)(=O)[O-])c2)[nH]1 | 9% | ? | 50µM* | -6 | -17% | 3
COCCNC(=O)c1onc(CSc2nc3ccccc3[nH]2)c1C(=O)NCCOC | 50% | . | -13% | 12 | -4% | 7
Cc1ccccc1Nc1c(-c2ccccc2O)nc2sccn12 | 24% | -5%[59 µM] | ? | . | ? | .
Nc1c(C(=O)Nc2ccccc2)sc2nc(-c3ccco3)ccc12 | 29% | 11µM* | 9% | -1 | -2% | -12
Oc1c(CN2CCN(c3ccccn3)CC2)cc(Cl)c2cccnc12 | -15% | ? | 32µM* | -90* | 14µM* | -97*
O=C1SC(SCc2ccccc2Cl)=N/C1=C\c1ccc(C(=O)O)cc1 | 41% | 40µM* | -18% | 5 | 3% | -8
Cc1c(-c2ccc(Br)cc2)nc2ccccn12 | -8% | 45µM* | -19% | 0 | -5% | -15
COc1ccc(C=O)c(-c2c(CCO)sc3ccccc23)c1 | . | . | . | 11 | . | 11
Cc1noc(C)c1C(=O)NNc1cc(Cl)ccc1Cl | 1% | 79µM* | -8% | 4 | -16% | -2
CC1CCN(c2ncnc3c2nnn3C)CC1 | 44% | -7%[59 µM] | -9% | . | -16% | .
O=S(=O)(O)c1nc2ccccc2n1CCOc1ccccc1 | 21% | 50µM* | -26% | 7 | -33% | 3
Cc1ccccc1N1C(S)=C(C#N)C(=O)NC1c1ccco1 (centres undefined) | 23% | . | -25% | -9 | ? | -12
Clc1ccc(N2CCN(Cc3ccco3)CC2)cc1 | ? | 5µM* | 1.8µM* | -13 | 50µM* | 3

Screening data deposited in PubChem BioAssay by National Center for Advancing Translational Sciences (NCATS).
